Results as given in PubChem BioAssay AID504690 (Sanford-Burnham Center for Chemical Genomics, 2011).
Hit rate of the full screen: of about 350,000 compounds, about 2,700 (0.77%) were called active.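 How the source made its calls: active means inhibition reaching at least a set limit at 20 µM in the primary screen (cut at about 59% in these data); inactive means the rest.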 The sample as a whole holds a higher share of actives than the screen did.

tested on: glucose-6-phosphate dehydrogenase-6-phosphogluconolactonase (Plasmodium falciparum 3D7); experiment: inhibition of malaria parasite G6PD (PfGluPho) – biochemical, fluorescence intensity, uHTS, primary screen (AID 504690); conditions: PfGluPho enzyme, NADPH resazurin-diaphorase fluorescence; at 20 µM; stronger effect = higher value;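 further: 0% = DMSO wells with substrate and 100% = DMSO wells lacking glucose-6-phosphate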

| SMILES | inhibition |
| --- | --- |
| CCOC(OCC)c1ccc(/C=C\c2nccc(N)n2)cc1 | 5.93% (inactive) |
| Cn1c(-c2sccc2OCc2cccc(C(F)(F)F)c2)n[nH]c1=S | 65.3% (active) |
| C=CCc1cccc(/C=N/NC(=O)COc2ccc(-n3cnnn3)cc2)c1O | -10.4% (inactive) |
| COc1ccc(OCc2n[nH]c(=S)n2N)cc1 | 71.3% (active) |
| Cc1ccc2nnn(Cc3cccc(C(C)(C)C)c3O)c2c1 | 4.75% (inactive) |
| Cc1cc(C(C)(C)C)cc(C)c1N | 12.1% (inactive) |
| Cc1cc(N=Nc2ccc3ccccc3c2)ccc1O | 0.29% (inactive) |
| CC(C)(C)c1cc2cccnc2n1Cc1ccccc1 | 2.96% (inactive) |
| CCOC(=O)c1c(C)[nH]c(C)c1C(=O)CSc1nc(N)cc(N)n1 | 9.63% (inactive) |
| COc1cccc(C(=O)Nc2nnc(S(=O)(=O)N3CCOCC3)s2)c1 | 97.7% (active) |
| COc1ccc(Nc2ncc(F)c(N3CCOCC3)n2)cc1 | -2.57% (inactive) |
| CC(C)C(c1nnnn1C1CCCCC1)N1CCN(C(=O)c2ccco2)CC1 (stereo not given) | -12.7% (inactive) |
| O=c1c2c(nc3nc[nH]n13)CCC2 | 16.4% (inactive) |
| CCOC(=O)C1=C(C)c2ccccc2OC1C(=O)OCC (stereo not given) | 4.58% (inactive) |
| O=C(N/N=C\c1cccnc1)c1cc(-c2ccccc2)nc2c(Cl)cccc12 | 8.75% (inactive) |
| O=S(=O)(Nc1cccc(Oc2ccc(Cl)cc2)n1)c1ccc(F)cc1 | -6% (inactive) |
| O=C1CSC(=S)N1/N=C/c1ccc(O)c([N+](=O)[O-])c1 | 18.4% (inactive) |
| O=[N+]([O-])c1c(NCCO)cc(Sc2nc3ccccc3s2)c2nonc12 | 89.2% (active) |
| Nc1ccc(-c2nnc(-c3ccc(-c4ccccc4)cc3)o2)cc1 | 64% (active) |
| CNN/C(N=Cc1ccc([N+](=O)[O-])s1)=N\S(=O)(=O)c1cc(C)c(Cl)cc1SCc1ccccc1 | 5.23% (inactive) |
| COc1ccccc1C(=O)Nc1ccccc1C(=O)Nc1ccccc1 | 8.55% (inactive) |
| OCC[C@H]1C[C@H](O)[C@@H](O)[C@]2(Cc3ccccc3CO2)O1 | 0.59% (inactive) |
| COc1ccc2c(c1)c(=Cc1ccc(N(C)C)cc1)c1cc(-c3ccccc3)[n+](C)n12 | 70% (active) |

| SMILES | inhibition |
| --- | --- |
| Cc1ccc(-n2c(-c3ccc(Cl)cc3)n[nH]c2=S)cc1 | 39.8% (inactive) |
| CN1c2ccc(C=O)c3c(C=O)ccc(c23)N(C)C1(C)C | 69.6% (active) |
| Cc1cc(C(F)(F)F)nc(SCC(=O)Nc2nccs2)n1 | 14.7% (inactive) |
| CCOC(=O)C1C(=O)OC2(CCCC2)C1C(=O)OCC (stereo not given) | -2.05% (inactive) |
| CC(Oc1cccc(Cl)c1)C(=O)Nc1ccc(S(=O)(=O)Nc2ncccn2)cc1 (stereo not given) | -6.55% (inactive) |
| N/C(=N\OC(=O)CCn1cccc(C(F)(F)F)c1=O)c1ccc(OC(F)(F)F)cc1 | -3.22% (inactive) |
| CCOC(=O)c1sc(NC(=O)CSc2nc(C)cc(C(F)(F)F)n2)c(C#N)c1C | 60.4% (active) |
| COc1ccc2oc(=O)cc(CN3CCOCC3)c2c1 | -5.99% (inactive) |
| Cc1cccc(-n2c(N)c(C(=O)N3CCN(C)CC3)sc2=S)c1 | 79.6% (active) |
| CC(Oc1ccc(F)cc1)C(=O)N1CCN(c2ncccn2)CC1 (stereo not given) | 8.63% (inactive) |
| CC1CCN(c2nc3c(c(=O)[nH]c(=O)n3C)n2CCCc2ccccc2)CC1 | 12.8% (inactive) |
| CCN(C(=O)CSc1nnc(-c2ccncc2)o1)c1ccccc1 | -2.03% (inactive) |
| CCc1ccc(-n2c(=S)sc3c(=O)n(-c4ccccc4OC)c(=S)[nH]c32)cc1 | 55.6% (inactive) |
| S=c1[nH]nc(-c2cc(-c3ccccc3)n[nH]2)n1/N=C/c1c2ccccc2cc2ccccc12 | 59.1% (active) |
| CCCC[C@H]1COCCS(=O)(=O)N1Cc1cccc(Cl)c1 | 14% (inactive) |
| C#CCOCCOCCOCCNc1nc(N2CCN(C(=O)CCCCCCCCCCNC(=O)Cn3cc(CCCCCN)nn3)CC2)nc(N2CCN(C(=O)CCCCCCCCCCNC(=O)[C@H](CO)n3cc(CCCSC)nn3)CC2)n1 | 60% (active) |
| CCOc1ccc(NS(=O)(=O)c2ccc(C(=O)NCC3CCCO3)cc2)cc1 (stereo not given) | 9.67% (inactive) |
| O=C(Nc1ccc(N2CCOCC2)c(Cl)c1)c1ccc(S(=O)(=O)N2CCOCC2)cc1 | 0.32% (inactive) |
| O=C(CCN1CCCCC1)N=Nc1c(O)[nH]c2ccccc12 | 6.66% (inactive) |
| O=C1/C(=C\Nc2ccccc2)CCN1c1ncccn1 | 10.9% (inactive) |
| CC1(c2ccc3ccccc3c2)NC(=O)NC1=O (stereo not given) | 18.9% (inactive) |
| Cc1ccc(-n2nc(-c3ccco3)cc2C(=O)NCc2cccnc2)cc1 | 38.2% (inactive) |
| CCc1ccc2oc(-c3ccc(N)cc3)nc2c1 | 16.4% (inactive) |

| SMILES | inhibition |
| --- | --- |
| COc1ccc(-c2c(C)cc3oc(=O)cc(-c4ccccc4)c3c2C)cc1C=O | 1.07% (inactive) |
| CN(C)C(=O)c1ccc(NC(=O)COC(=O)c2cc3c(s2)CCCCC3)cc1 | -5.04% (inactive) |
| Cc1ccc(Nc2nc(CSc3nnnn3-c3ccccc3)cc(=O)[nH]2)cc1 | 2.74% (inactive) |
| CC1CCCN(C(=O)Cn2c(=O)oc3cc(S(=O)(=O)N4CCCCC4C)ccc32)C1 (stereo not given) | -4.91% (inactive) |
| COc1ccc(OC)c(-n2cc3c(=O)n(C)c(=O)n(C)c3c2)c1 | 17.5% (inactive) |
| O=c1c2c(nc3cc(-c4cccc(Cl)c4)[nH]n13)CCCC2 | 75% (active) |
| O=C(Nc1ccc(F)cc1)c1cc2c(s1)CCCC2 | 75.7% (active) |
| CCOc1ccc(S(=O)(=O)N2CCN(C(=S)NCC3CCCO3)CC2)cc1 (stereo not given) | 8.65% (inactive) |
| CCCCn1nc(C(=O)Nc2ccc(S(=O)(=O)Nc3ncccn3)cc2)c2ccccc2c1=O | -8.76% (inactive) |
| Nc1cccc2c1C(=O)N(Cc1nnc(-c3ccccc3Br)o1)C2=O | -11.2% (inactive) |
| C=CCOc1ccc(C(=O)Nc2ccccc2C(=O)N2CCCC2)cc1 | 15.3% (inactive) |
| C[C@H]1CN([C@@H](C)CO)C(=O)c2cc(Br)cnc2O[C@H]1CN(C)S(=O)(=O)c1cccs1 | 9.15% (inactive) |
| CC(C)C(=O)Nc1ccc2c3c(cccc13)CC2 | -13.6% (inactive) |
| COc1cccc(N2CCN(c3ccc4nnc(CCC(=O)N5CCN(C)CC5)n4n3)CC2)c1 | 6.62% (inactive) |
| CNC(=O)c1sc(Nc2ccc(OCc3ccccc3)cc2)nc1C | 19.4% (inactive) |
| O=C(Nc1ccc(S(=O)(=O)N2CCOCC2)cc1)c1ccc2ncsc2c1 | 72.8% (active) |
| CN(C)S(=O)(=O)c1ccc(Cl)c(NC(=O)COC(=O)CC(NC(N)=O)c2ccc(Cl)cc2)c1 (stereo not given) | -3.62% (inactive) |
| COc1ccc2[nH]c(=O)c(CNc3ccc(C)c(C)c3)cc2c1 | 41% (inactive) |
| O=C(NCCN1CCCC(O)C1)c1cc(COc2c(F)cccc2F)on1 (stereo not given) | -19.2% (inactive) |
| CC(C)n1cnc2c(NCc3ccccc3)cc(OCC3CCN(C)CC3)cc21 | 65.4% (active) |
| CCc1cccc(C)c1NC(=O)COC(=O)CNC(=O)c1cccs1 | 4.68% (inactive) |
| O=C1OC[C@@H]2CCCN2C(=O)[C@H](CC(=O)N(CCO)Cc2ccccc2)C/C=C\CC[C@@H]1Cc1ccc(F)cc1 | -6.25% (inactive) |
| CCOc1c2ccc(C(=O)NC3CCCc4ccccc43)cc2nn1CC (stereo not given) | 0.09% (inactive) |

| SMILES | inhibition |
| --- | --- |
| CCc1ccccc1NC(=O)CN(C)C(=O)COc1ccc(C)nc1[N+](=O)[O-] | -20.3% (inactive) |
| COc1cccc(C(=O)Nc2ccc3nc4n(c(=O)c3c2)CCCCC4)c1 | 20% (inactive) |
| CCc1cc(C(N)=O)c(NC(=O)c2ccc(OC)cc2)s1 | 63.8% (active) |
| O=C(c1ncn2c1c(=O)[nH]c1ccccc12)N1CCc2ccccc2C1 | 8.24% (inactive) |
| Oc1[nH]c2ccccc2c1N=Nc1c(F)c(F)c(F)c(F)c1F | 0.03% (inactive) |
| COc1ccc(-c2cc(C)nc3nc(N)nn23)cc1 | -2.23% (inactive) |
| O=C(NCC1CCCO1)c1cc2c(s1)CCCC2 (stereo not given) | 14% (inactive) |
| O=C(NC(=O)c1cc(OCC(F)(F)F)ccc1OCC(F)(F)F)Nc1ccccc1 | 15.2% (inactive) |
| COC(=O)c1sc(=S)n(-c2ccccc2)c1N | 65.1% (active) |
| COc1ccccc1C(=O)N1CCNC(=O)C1CC(=O)Nc1ccc(Cl)cc1 (stereo not given) | -0.83% (inactive) |
| Cc1cccc(N2C(=O)N3[C@H](c4ccc(F)cc4)[C@@H]4C(=O)N(C5CCCCC5)C(=O)[C@@H]4[C@]3(Cc3ccccc3)C2=O)c1 | -21.6% (inactive) |
| Cc1cc(OCC(=O)Nc2nccs2)c2c(C)c(C)c(=O)oc2c1 | 0.15% (inactive) |
| Cc1ccc(S(=O)(=O)c2cc3c(=O)n4cccc(C)c4nc3n(CCc3ccccc3)c2=N)cc1C | -4.62% (inactive) |
| O=c1[nH]c(/C=C\c2cccc(C(F)(F)F)c2)nc(O)c1[N+](=O)[O-] | 1.8% (inactive) |
| O=C(NCCN=C1NS(=O)(=O)c2ccccc21)c1ccc(S(=O)(=O)N2CCOCC2)cc1 | 4.66% (inactive) |
| Cc1ccc(NC(=O)Cn2c(C)csc2=O)cc1 | 3.32% (inactive) |
| O=C(CNC(=O)c1cccs1)N/N=C/c1cccc(Br)c1 | -3.31% (inactive) |
| COc1cccc(NC(=O)NCc2ccc(F)cc2)c1 | 75.8% (active) |
| CC1(C)NC(=O)N(CC(=O)N2CCN(S(=O)(=O)c3ccccc3F)CC2)C1=O | -13.8% (inactive) |
| O=C(O)C1CCN(C(=O)OCc2ccccc2)CC1 | -0.22% (inactive) |
| C[C@@H]1CCCCO[C@H](CN(C)Cc2ccccc2)[C@@H](C)CN([C@H](C)CO)C(=O)c2cc(NS(=O)(=O)c3ccc(Cl)cc3)ccc2O1 | 36.3% (inactive) |
